# Assay results taken from paper PMC7862700, “An all-to-all approach to the identification of sequence-specific readers for epigenetic DNA modifications on cytosine”.
# Tests used:
# Assay in all cases: DAPPL (digital affinity profiling via proximity ligation, sequencing); 10 mM Tris-HCl pH 7.5, 50 mM NaCl, 1 mM DTT, 4% glycerol, room temperature, 30 min; GST-TFs on glutathione beads, 16-mer random dsDNA library, 0.1% formaldehyde crosslink after washing; high values mean tight binding
# FEV = biological target: T1, FEV (Homo sapiens, UniProt Q99581 1-238); conditions: protein: recombinant; tags: N-terminal GST; dsDNA, one strand shown
# T1 sequence: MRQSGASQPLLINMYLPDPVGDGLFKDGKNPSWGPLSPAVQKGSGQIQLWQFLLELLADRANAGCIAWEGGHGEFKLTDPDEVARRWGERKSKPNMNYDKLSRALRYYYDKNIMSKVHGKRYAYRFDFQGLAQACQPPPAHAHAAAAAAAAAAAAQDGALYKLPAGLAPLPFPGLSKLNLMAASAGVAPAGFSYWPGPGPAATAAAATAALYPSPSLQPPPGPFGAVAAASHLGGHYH
# Summary of the method: (§1)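 Human transcription factors were made in yeast as GST fusions, captured on glutathione beads and barcoded with DNA. With a tag-only sample included, the pool was incubated with 200 nmole of a random double-stranded 16-mer DNA library in Tris/NaCl/DTT/glycerol buffer at room temperature for 30 min, then crosslinked with 0.1% formaldehyde after washing, ligated by proximity, amplified and sequenced. For binding signal, each hexamer's read frequency for a factor is divided by its frequency for the tag-only sample.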
# ETV5 = ETV5 (Homo sapiens, UniProt P41161 1-510); conditions: protein: recombinant; tags: N-terminal GST; dsDNA, one strand shown
# Chain of ETV5 (P41161 whole entry): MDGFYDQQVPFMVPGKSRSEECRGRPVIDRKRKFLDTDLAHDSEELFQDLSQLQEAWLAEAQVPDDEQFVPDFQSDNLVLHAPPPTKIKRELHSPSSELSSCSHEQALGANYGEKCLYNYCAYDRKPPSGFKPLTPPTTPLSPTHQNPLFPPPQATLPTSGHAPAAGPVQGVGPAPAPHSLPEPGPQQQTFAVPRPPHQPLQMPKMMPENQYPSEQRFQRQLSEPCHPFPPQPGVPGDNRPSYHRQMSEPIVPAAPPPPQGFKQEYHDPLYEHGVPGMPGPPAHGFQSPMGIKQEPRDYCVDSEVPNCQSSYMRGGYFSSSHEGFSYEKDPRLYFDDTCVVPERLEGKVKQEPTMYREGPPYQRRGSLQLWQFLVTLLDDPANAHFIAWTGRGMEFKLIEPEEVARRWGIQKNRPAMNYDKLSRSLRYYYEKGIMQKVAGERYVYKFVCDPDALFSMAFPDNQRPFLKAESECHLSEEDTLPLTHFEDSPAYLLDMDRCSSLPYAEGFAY
# Summary of the method: as §1
# HSF1 = HSF1 (Homo sapiens, UniProt Q00613 1-529); conditions: protein: recombinant; tags: N-terminal GST; chain copies: 3; dsDNA, one strand shown
# Chain of HSF1 (Q00613 whole entry): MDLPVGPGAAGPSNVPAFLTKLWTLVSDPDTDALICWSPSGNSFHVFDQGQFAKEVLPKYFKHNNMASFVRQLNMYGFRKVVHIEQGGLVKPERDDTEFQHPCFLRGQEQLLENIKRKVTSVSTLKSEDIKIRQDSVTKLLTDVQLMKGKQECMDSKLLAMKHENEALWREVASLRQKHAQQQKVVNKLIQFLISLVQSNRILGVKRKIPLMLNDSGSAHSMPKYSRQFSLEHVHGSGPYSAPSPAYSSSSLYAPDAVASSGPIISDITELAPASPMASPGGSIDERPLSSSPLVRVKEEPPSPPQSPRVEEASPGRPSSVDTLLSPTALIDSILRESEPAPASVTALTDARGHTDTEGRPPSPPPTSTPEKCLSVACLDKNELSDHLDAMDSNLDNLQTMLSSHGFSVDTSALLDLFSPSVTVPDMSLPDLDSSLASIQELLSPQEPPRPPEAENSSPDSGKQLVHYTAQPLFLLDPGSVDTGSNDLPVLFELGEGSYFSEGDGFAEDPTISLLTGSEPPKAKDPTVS
# Summary of the method: as §1
# SPIC = biological target: T2, SPIC (Homo sapiens, UniProt Q8N5J4 1-248); conditions: protein: recombinant; tags: N-terminal GST; dsDNA, one strand shown
# T2 sequence: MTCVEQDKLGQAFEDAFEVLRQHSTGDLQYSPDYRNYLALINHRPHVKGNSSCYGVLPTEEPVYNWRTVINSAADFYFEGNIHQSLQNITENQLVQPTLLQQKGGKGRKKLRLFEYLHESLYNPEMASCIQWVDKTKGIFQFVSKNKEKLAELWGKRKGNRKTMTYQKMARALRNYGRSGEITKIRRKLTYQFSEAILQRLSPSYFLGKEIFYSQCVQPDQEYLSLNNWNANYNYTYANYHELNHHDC
# Summary of the method: as §1
# ELF4 = ELF4 (Homo sapiens, UniProt Q99607 1-663); conditions: protein: recombinant; tags: N-terminal GST; dsDNA, one strand shown
# Chain of ELF4 (Q99607 whole entry): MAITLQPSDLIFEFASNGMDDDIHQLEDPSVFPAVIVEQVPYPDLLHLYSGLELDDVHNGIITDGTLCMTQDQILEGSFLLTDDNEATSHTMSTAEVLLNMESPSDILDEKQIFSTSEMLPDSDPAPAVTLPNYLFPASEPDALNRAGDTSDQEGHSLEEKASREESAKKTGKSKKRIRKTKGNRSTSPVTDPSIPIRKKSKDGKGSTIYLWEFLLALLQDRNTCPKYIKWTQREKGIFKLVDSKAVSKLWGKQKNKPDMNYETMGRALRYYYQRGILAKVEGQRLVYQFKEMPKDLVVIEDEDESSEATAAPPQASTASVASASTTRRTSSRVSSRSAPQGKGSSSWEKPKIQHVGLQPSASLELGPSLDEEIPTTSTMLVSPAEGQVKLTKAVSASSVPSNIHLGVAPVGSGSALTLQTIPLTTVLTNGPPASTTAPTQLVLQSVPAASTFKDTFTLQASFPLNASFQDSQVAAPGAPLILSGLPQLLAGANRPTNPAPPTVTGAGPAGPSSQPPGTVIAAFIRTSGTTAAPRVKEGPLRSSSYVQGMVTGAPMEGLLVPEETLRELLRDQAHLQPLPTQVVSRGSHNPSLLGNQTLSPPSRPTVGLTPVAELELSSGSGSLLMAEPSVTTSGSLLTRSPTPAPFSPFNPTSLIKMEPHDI
# Summary of the method: as §1
# ELK4 = biological target: T3, ELK4 (Homo sapiens, UniProt P28324-2 1-405); conditions: protein: recombinant; tags: N-terminal GST; dsDNA, one strand shown
# T3 sequence: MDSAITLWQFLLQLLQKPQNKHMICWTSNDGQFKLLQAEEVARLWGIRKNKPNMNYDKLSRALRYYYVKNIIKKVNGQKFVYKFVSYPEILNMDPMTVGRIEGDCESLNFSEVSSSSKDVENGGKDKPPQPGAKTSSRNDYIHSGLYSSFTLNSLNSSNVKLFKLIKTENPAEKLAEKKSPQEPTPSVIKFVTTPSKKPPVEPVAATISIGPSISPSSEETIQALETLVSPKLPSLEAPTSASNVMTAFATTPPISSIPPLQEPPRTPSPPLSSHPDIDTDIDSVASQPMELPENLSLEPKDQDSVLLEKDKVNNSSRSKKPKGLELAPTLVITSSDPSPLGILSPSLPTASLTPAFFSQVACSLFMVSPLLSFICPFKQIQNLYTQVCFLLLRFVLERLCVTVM
# Summary of the method: as §1
# ETV2 = biological target: T4, ETV2 (Homo sapiens, UniProt O00321 1-342); conditions: protein: recombinant; tags: N-terminal GST; dsDNA, one strand shown
# T4 sequence: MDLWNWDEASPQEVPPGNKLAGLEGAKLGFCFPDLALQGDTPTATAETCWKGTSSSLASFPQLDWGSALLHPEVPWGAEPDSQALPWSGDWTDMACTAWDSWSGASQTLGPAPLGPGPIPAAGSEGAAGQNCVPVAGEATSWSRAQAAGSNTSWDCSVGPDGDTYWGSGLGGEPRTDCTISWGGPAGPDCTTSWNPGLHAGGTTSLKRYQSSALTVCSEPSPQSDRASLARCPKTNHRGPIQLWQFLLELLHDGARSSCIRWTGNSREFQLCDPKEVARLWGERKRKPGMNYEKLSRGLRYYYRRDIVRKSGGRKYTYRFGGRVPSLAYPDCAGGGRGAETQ
# Summary of the method: as §1
# ELF3 = biological target: T5, ELF3 (Homo sapiens, UniProt P78545 1-371); conditions: protein: recombinant; tags: N-terminal GST; dsDNA, one strand shown
# T5 sequence: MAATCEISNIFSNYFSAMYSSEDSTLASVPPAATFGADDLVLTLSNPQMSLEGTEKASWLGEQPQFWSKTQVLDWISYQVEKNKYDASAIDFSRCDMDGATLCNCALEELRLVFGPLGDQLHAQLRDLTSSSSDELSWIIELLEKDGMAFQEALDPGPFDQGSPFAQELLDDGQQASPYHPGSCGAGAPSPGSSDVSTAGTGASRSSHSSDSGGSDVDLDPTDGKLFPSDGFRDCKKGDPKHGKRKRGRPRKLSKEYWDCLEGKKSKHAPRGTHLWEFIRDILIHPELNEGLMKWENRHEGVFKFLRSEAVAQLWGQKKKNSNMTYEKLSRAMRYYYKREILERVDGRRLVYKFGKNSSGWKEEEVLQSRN
# Summary of the method: as §1
# CRX = CRX (Homo sapiens, UniProt O43186 1-299); conditions: protein: recombinant; tags: N-terminal GST; dsDNA, one strand shown
# Chain of CRX (O43186 whole entry): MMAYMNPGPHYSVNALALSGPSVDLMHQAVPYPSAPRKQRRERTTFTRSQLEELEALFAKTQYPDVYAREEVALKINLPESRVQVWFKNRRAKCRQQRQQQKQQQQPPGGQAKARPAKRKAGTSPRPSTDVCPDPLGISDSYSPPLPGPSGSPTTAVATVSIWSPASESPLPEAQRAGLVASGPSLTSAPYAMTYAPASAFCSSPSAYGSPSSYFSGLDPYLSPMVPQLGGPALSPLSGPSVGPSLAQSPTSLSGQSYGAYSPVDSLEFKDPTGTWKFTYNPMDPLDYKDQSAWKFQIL
# Summary of the method: as §1
# ETV1 = ETV1 (Homo sapiens, UniProt P50549 1-477); conditions: protein: recombinant; tags: N-terminal GST; dsDNA, one strand shown
# Chain of ETV1 (P50549 whole entry): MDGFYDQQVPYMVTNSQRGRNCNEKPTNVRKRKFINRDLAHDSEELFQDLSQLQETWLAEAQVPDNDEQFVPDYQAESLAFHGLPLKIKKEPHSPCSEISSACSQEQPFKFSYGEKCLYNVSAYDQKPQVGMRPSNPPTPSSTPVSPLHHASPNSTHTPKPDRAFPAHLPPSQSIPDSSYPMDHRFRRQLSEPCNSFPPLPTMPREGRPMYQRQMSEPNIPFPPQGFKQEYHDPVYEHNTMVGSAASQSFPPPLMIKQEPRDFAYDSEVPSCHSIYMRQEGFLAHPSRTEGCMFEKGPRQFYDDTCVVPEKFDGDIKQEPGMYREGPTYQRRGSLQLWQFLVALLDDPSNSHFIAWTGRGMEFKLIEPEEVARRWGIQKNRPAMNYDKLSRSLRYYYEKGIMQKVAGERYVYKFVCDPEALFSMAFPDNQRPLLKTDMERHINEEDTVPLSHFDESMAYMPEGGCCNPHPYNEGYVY
# Summary of the method: as §1
# ERF = biological target: T6, ERF (Homo sapiens, UniProt P50548 1-548); conditions: protein: recombinant; tags: N-terminal GST; dsDNA, one strand shown
# T6 sequence: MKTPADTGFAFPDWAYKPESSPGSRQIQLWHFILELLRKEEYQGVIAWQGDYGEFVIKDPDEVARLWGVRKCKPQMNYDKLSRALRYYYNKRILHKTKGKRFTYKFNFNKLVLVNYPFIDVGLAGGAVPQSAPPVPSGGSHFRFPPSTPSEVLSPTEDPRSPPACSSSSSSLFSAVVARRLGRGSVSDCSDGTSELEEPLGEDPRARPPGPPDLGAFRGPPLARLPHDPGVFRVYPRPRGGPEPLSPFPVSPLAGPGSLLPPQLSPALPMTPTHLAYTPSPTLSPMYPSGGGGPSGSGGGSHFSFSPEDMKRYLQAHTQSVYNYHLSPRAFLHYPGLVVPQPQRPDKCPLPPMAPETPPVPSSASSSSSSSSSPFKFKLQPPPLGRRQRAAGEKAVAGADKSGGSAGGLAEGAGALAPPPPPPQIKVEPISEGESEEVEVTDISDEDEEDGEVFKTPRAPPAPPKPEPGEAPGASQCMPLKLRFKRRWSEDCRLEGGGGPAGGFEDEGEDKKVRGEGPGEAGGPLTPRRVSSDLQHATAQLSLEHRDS
# Summary of the method: as §1
# ETV3L = biological target: T7, ETV3L (Homo sapiens, UniProt Q6ZN32 1-361); conditions: protein: recombinant; tags: N-terminal GST; dsDNA, one strand shown
# T7 sequence: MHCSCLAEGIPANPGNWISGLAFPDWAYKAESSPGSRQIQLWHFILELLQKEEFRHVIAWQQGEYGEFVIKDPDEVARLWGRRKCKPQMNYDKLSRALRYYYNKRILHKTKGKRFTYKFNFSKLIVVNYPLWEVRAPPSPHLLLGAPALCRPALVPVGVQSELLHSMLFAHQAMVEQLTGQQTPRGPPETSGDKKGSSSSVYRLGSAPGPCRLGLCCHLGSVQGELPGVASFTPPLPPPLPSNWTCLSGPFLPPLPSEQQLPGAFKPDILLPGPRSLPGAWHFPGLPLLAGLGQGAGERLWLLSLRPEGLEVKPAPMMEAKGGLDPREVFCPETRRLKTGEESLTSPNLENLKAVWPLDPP
# Summary of the method: as §1
# ETS2 = biological target: T8, ETS2 (Homo sapiens, UniProt P15036 1-469); conditions: protein: recombinant; tags: N-terminal GST; dsDNA, one strand shown
# T8 sequence: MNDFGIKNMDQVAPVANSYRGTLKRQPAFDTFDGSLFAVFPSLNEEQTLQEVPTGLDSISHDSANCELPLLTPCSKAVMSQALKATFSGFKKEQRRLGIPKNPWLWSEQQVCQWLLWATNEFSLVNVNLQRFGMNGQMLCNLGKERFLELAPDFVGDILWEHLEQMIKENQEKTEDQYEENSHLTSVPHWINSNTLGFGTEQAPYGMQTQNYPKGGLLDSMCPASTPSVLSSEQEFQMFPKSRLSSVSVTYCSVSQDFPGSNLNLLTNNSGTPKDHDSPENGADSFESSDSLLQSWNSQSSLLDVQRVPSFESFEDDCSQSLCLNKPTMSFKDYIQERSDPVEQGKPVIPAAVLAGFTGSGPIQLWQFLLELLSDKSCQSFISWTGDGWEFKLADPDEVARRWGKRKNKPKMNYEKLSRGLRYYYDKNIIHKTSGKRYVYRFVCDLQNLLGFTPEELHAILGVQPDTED
# Summary of the method: as §1
# SPDEF = biological target: T9, SPDEF (Homo sapiens, UniProt O95238 1-335); conditions: protein: recombinant; tags: N-terminal GST; dsDNA, one strand shown
# T9 sequence: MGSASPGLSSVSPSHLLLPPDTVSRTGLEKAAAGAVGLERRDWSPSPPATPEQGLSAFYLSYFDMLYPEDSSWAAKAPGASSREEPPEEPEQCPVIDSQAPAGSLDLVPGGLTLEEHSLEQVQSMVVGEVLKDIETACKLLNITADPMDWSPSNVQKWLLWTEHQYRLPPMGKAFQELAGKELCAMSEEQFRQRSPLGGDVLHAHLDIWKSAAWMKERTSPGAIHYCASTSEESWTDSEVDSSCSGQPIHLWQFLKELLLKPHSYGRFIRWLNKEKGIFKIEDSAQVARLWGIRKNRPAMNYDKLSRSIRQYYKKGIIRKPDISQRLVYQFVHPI
# Summary of the method: as §1
# ETV7 = biological target: T10, ETV7 (Homo sapiens, UniProt Q9Y603 1-341); conditions: protein: recombinant; tags: N-terminal GST; dsDNA, one strand shown
# T10 sequence: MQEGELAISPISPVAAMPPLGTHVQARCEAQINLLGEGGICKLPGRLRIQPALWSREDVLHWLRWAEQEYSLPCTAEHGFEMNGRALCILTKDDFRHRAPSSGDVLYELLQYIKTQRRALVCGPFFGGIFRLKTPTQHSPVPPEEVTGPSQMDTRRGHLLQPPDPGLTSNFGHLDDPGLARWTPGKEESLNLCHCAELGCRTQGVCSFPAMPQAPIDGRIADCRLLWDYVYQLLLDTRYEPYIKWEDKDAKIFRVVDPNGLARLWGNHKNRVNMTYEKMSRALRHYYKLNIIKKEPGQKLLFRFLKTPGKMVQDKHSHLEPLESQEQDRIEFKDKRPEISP
# Summary of the method: as §1
# ELF5 = biological target: T11, ELF5 (Homo sapiens, UniProt Q9UKW6-2 1-255); conditions: protein: recombinant; tags: N-terminal GST; dsDNA, one strand shown
# T11 sequence: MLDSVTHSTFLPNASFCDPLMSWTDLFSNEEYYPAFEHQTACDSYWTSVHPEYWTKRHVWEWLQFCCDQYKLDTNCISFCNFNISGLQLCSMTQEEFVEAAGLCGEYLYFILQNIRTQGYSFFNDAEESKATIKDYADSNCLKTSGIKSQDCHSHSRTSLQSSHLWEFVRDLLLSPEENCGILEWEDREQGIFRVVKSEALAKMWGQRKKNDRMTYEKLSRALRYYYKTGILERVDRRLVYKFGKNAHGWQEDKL
# Summary of the method: as §1
# ETV3 = biological target: T12, ETV3 (Homo sapiens, UniProt P41162-2 1-143); conditions: protein: recombinant; tags: N-terminal GST; dsDNA, one strand shown
# T12 sequence: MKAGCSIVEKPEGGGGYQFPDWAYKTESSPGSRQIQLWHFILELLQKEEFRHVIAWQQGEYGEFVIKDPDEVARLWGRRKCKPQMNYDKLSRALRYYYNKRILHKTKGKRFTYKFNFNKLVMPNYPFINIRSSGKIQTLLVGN
# Summary of the method: as §1
# ETV6 = ETV6 (Homo sapiens, UniProt P41212 1-452); conditions: protein: recombinant; tags: N-terminal GST; dsDNA, one strand shown
# Chain of ETV6 (P41212 whole entry): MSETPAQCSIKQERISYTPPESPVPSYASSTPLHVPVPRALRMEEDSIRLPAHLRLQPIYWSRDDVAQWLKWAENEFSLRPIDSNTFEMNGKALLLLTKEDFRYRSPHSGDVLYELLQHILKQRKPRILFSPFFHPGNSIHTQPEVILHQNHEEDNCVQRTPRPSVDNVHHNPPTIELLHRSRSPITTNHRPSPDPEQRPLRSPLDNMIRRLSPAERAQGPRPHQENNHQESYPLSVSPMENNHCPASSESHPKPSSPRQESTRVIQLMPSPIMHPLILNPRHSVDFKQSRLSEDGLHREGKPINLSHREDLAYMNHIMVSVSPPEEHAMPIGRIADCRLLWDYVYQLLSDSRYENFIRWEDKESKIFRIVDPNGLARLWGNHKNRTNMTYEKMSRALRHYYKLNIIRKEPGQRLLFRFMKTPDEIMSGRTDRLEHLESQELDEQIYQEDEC
# Summary of the method: as §1
sequence,measurement,setting,value
ATTAAT,binding signal,FEV,"1.16 fold enrichment (6-mer frequency, TF over GST control)"
same,binding signal,ETV5,"1.26 fold enrichment (6-mer frequency, TF over GST control)"
same,binding signal,HSF1,"2.47 fold enrichment (6-mer frequency, TF over GST control)"
same,binding signal,SPIC,"1.18 fold enrichment (6-mer frequency, TF over GST control)"
same,binding signal,ELF4,"1.19 fold enrichment (6-mer frequency, TF over GST control)"
same,binding signal,ELK4,"1.23 fold enrichment (6-mer frequency, TF over GST control)"
same,binding signal,ETV2,"1.25 fold enrichment (6-mer frequency, TF over GST control)"
same,binding signal,ELF3,"1.05 fold enrichment (6-mer frequency, TF over GST control)"
same,binding signal,CRX,"3.95 fold enrichment (6-mer frequency, TF over GST control)"
same,binding signal,ETV1,"1.25 fold enrichment (6-mer frequency, TF over GST control)"
same,binding signal,ERF,"1.25 fold enrichment (6-mer frequency, TF over GST control)"
same,binding signal,ETV3L,"1.18 fold enrichment (6-mer frequency, TF over GST control)"
same,binding signal,ETS2,"1.27 fold enrichment (6-mer frequency, TF over GST control)"
same,binding signal,SPDEF,"1.23 fold enrichment (6-mer frequency, TF over GST control)"
same,binding signal,ETV7,"1.21 fold enrichment (6-mer frequency, TF over GST control)"
same,binding signal,ELF5,"1.18 fold enrichment (6-mer frequency, TF over GST control)"
same,binding signal,ETV3,"1.25 fold enrichment (6-mer frequency, TF over GST control)"
same,binding signal,ETV6,"1.3 fold enrichment (6-mer frequency, TF over GST control)"
